The nature of test [1]: antimalarial activity against Dd2 strain (AID 2302;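 active = growth inhibition above 50% at the single 2 µM test dose, taken to imply half-maximal potency below 2 µM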;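 note: 0% = DMSO untreated growth and 100% = chloroquine plus artemisinin killed control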). Conditions: P. falciparum Dd2 in RBCs, LDH growth readout, 72 h; at 2 µM; active compounds read high.
The nature of test [2]: human hepatoma cell viability loss – ATP luminescence, cytotoxicity control for P. falciparum antimalarial project, primary screen (AID 2303;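 active = inhibition above 50%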;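 note: 0% = DMSO wells and 100% = digitonin-killed cells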). Conditions: HepG2 viability, 24-48 h, at 10 µM, active compounds read high.
The target in test [3] is L-lactate dehydrogenase (Plasmodium falciparum (isolate CDC / Honduras)) (UniProt Q27743). The test can be described thus: PfLDH activity inhibition – cell lysate, 3D7 strain, counter-screen for P. falciparum growth inhibition project (AID 2304).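 Note: 0% = vehicle and 100% = reference inhibitor.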 As to conditions: P. falciparum 3D7 crude extract, LDH APAD/NBT absorbance; at 2 µM; active compounds read high.
Sequence of L-lactate dehydrogenase (Plasmodium falciparum (isolate CDC / Honduras)) (Q27743 whole entry, looked up): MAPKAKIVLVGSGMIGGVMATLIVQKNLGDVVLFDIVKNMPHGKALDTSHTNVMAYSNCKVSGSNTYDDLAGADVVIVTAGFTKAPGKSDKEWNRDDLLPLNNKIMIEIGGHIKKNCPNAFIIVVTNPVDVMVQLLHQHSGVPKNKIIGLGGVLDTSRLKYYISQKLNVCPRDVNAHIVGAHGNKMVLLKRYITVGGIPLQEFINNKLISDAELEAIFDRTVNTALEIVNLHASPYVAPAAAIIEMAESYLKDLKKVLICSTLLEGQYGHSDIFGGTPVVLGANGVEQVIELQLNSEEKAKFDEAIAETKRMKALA
Test [4] can be described thus: inhibition of 3D7 malaria parasite growth – strain 3D7 (AID 2306).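 Note: 0% = DMSO wells and 100% = chloroquine plus artemisinin control wells.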 As to conditions: P. falciparum 3D7 erythrocytic growth, LDH absorbance, 72 h; at 2 µM; active compounds read high.
Test [5] has as its target Calcium-dependent protein kinase 1 (Plasmodium falciparum (isolate 3D7)) (UniProt P62344). Put plainly: PfCDPK1 kinase inhibitors, biochemical, TCAMS library (AID 1159585; cut-off not given, nearly all actives have IC50 up to about 0.98 µM;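 note: inhibitors leave more ATP so luminescence rises with inhibition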). Conditions: recombinant PfCDPK1, Kinase-Glo ATP depletion luminescence.
Test [6] has as its target Plasmodium falciparum protein kinase 6 (PK6, PF3D7_1337100) (UniProt Q8IDW1). Put plainly: PfPK6 kinase inhibitors, biochemical, TCAMS library (AID 1159586). As to conditions: recombinant PfPK6, Kinase-Glo ATP depletion luminescence.
In test [7] the target is Protein kinase 7 (PK7), Plasmodium falciparum 3D7 (PF3D7_0213400) (UniProt Q7YTF7). The test can be described thus: inhibition of Plasmodium PK7 catalytic activity – biochemical, TCAMS antimalarial set, Kinase-Glo luminescence (AID 1159587). As to conditions: recombinant PfPK7, Kinase-Glo ATP depletion luminescence.
Sequence of Protein kinase 7 (PK7), Plasmodium falciparum 3D7 (PF3D7_0213400) (Q7YTF7 1-343): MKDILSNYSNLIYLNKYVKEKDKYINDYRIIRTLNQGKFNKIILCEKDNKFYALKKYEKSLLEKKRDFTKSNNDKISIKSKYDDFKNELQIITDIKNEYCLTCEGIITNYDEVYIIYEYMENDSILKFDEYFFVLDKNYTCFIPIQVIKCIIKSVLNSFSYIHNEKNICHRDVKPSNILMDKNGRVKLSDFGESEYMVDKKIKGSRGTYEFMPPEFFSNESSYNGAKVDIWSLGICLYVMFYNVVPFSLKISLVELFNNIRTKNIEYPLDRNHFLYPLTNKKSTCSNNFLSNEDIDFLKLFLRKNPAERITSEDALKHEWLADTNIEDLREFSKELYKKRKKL
In test [8] the target is Calcium-dependent protein kinase 4 (Plasmodium falciparum (isolate 3D7)) (UniProt Q8IBS5). The test can be described thus: PfCDPK4 kinase inhibitors, biochemical, TCAMS library (AID 1159588; cut-off not given, nearly all actives have IC50 up to about 0.91 µM). As to conditions: recombinant PfCDPK4, Kinase-Glo ATP depletion luminescence.
Sequence of Calcium-dependent protein kinase 4 (Plasmodium falciparum (isolate 3D7)) (Q8IBS5 whole entry, looked up): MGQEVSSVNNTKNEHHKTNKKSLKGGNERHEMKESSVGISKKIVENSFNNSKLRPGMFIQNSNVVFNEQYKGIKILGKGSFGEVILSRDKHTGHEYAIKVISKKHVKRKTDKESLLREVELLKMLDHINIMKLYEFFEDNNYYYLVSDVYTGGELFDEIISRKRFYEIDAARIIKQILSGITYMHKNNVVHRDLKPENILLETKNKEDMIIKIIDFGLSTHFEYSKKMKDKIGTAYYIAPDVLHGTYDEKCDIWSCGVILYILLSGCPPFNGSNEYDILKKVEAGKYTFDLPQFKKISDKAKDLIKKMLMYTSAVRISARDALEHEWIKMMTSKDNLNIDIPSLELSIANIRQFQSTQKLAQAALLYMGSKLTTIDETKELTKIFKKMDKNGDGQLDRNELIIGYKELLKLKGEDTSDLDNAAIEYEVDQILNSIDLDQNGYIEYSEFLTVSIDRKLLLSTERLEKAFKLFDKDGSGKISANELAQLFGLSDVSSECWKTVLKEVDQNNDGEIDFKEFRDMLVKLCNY

Values without a mark were called inactive. For some assays here: Entries with a potency or affinity are not part of this list. The source made the active and inactive calls. Unless noted, the rule behind the calls is not given here.

Sequence of Plasmodium falciparum protein kinase 6 (PK6, PF3D7_1337100) (Q8IDW1 1-305): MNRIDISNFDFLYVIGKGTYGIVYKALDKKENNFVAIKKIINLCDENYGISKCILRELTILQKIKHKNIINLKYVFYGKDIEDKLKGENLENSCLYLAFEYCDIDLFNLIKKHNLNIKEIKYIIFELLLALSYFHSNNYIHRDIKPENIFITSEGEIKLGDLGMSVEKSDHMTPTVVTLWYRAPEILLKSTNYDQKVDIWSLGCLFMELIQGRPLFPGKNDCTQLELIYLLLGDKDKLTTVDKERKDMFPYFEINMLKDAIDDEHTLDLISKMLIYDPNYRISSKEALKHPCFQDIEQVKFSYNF
Sequence of Calcium-dependent protein kinase 1 (Plasmodium falciparum (isolate 3D7)) (P62344 whole entry, looked up): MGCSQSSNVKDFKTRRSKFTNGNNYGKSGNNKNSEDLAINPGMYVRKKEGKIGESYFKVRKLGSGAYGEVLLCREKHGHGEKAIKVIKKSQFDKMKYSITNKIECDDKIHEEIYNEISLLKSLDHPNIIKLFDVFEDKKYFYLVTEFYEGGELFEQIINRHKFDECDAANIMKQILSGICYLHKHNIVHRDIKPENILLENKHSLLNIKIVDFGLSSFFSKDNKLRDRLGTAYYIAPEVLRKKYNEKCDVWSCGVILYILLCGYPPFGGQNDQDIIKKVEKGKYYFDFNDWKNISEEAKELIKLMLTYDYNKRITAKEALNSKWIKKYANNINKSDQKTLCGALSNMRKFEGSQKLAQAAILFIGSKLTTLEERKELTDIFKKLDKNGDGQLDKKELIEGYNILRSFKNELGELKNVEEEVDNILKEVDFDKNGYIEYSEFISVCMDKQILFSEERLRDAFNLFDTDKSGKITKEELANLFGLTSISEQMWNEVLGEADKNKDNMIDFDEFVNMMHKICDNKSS

As for `O=C(Nc1ccc2c(c1)CCC2)c1cccc(CN2CCCN(Cc3cccc(O)c3)CC2)c1`, the figures for the growth inhibition in test [1] and in test [4] were 20% and 91% (active), respectively. Further, the inhibition in test [2] was 10%; in test [3], 0%. Moreover, the outcome in test [5], in test [6], in test [7] and in test [8] was inactive.

With `Cc1ccc(F)c(NC(=O)c2c(-c3c(F)cccc3Cl)noc2C)c1`, the growth inhibition in test [1] was 18%; in test [4], 90% (active). Also, the inhibition was 13% in test [2] and 0% in test [3]. Moreover, the outcome in test [5], in test [6], in test [7] and in test [8] was inactive.

As for `CCCN1CCN(c2ccccc2NS(=O)(=O)c2ccc(C(=O)Nc3ccc(Cl)cc3)cc2)CC1`, the results for the growth inhibition in test [1] and in test [4] were 9% and 84% (active), respectively. Besides, the results for the inhibition in test [2] and in test [3] were 17% and -2%, respectively. For the same compound, the outcome in test [5], in test [6], in test [7] and in test [8] was inactive.

As for `NS(=O)(=O)c1cccc(-c2ccc3ncc(N4CCOCC4)nc3c2)c1`, the figures for the growth inhibition in test [1] and in test [4] were 74% (active) and 96% (active), respectively. In addition, the inhibition in test [2] was 17%; in test [3] it was -4%. Also, the outcome in test [5], in test [6], in test [7] and in test [8] was inactive.

Consider `COc1cc(C(=O)N2CCOC(CCN3CCc4c(c5ccccc5n4C)C3)(c3ccc(Cl)c(Cl)c3)C2)cc(OC)c1OC` (centres undefined), for which the results for the growth inhibition in test [1] and in test [4] were 68% (active) and 87% (active), respectively. Moreover, the inhibition in test [2] was 16%; in test [3], -4%. Also, the result in test [5], in test [6], in test [7] and in test [8] was inactive.

For the compound `CCCc1cc(=O)[nH]c(-n2nc(C)cc2NC(=O)c2cc3ccccc3o2)n1`, the growth inhibition is 63% (active) in test [1] and 90% (active) in test [4]. For the same compound, the results for the inhibition in test [2] and in test [3] were 39% and -2%, respectively. Moreover, the result in test [5], in test [6], in test [7] and in test [8] was inactive.

For the compound `Cc1cc(N2CCCC2)nc(Nc2ccc(NC(=O)C(C)(C)C)cc2)n1`, the growth inhibition was 15% in test [1] and 95% (active) in test [4]. Moreover, the inhibition in test [2] is 24%; in test [3], 2%. In addition, the result in test [5], in test [6], in test [7] and in test [8] was inactive.

In the case of `Cc1cc(N2CCCN(CC3CCCCC3)CC2)nc(Nc2ccc(Br)cc2)n1`, the growth inhibition is 54% (active) in test [1] and 95% (active) in test [4]. Moreover, the values for the inhibition in test [2] and in test [3] were 24% and -1%, respectively. In addition, the result in test [5], in test [6], in test [7] and in test [8] was inactive.

On to `COc1ccc(-c2ccc(NC(=O)c3ccc(Cl)cc3)cc2)cc1CN1CCCN(C)CC1`, for which the growth inhibition in test [1] was 61% (active); in test [4], 93% (active). Further, the inhibition in test [2] is 27%; in test [3], 2%. For the same compound, the outcome in test [5], in test [6], in test [7] and in test [8] was inactive.

Consider `CC(C)COc1ccc(Cl)cc1Cc1ccc(-c2nc3c(cnc4ccccc43)[nH]2)o1`, for which the results for the growth inhibition in test [1] and in test [4] were 26% and 87% (active), respectively. Further, the inhibition was 21% in test [2] and 1% in test [3]. Further, the outcome in test [5], in test [6], in test [7] and in test [8] was inactive.

As for `COc1ccc2ncc(F)c(CCN3CCC(CNCc4cccc5c4OCO5)CC3)c2n1`, the growth inhibition in test [1] is 37%; in test [4], 93% (active). Besides, the inhibition in test [2] was 39%; in test [3] it was -2%. For the same compound, the outcome in test [5], in test [6], in test [7] and in test [8] was inactive.

As for `CN1CCCC(COc2cc3c(cc2Br)CCN3C(=O)Nc2ccc(-c3ccncc3)c(Cl)c2)C1` (centres undefined), the values for the growth inhibition in test [1] and in test [4] were 96% (active) and 100% (active), respectively. Besides, the figures for the inhibition in test [2] and in test [3] were 99% (active) and -2%, respectively. The result in test [5], in test [6], in test [7] and in test [8] was inactive.

Regarding `Cc1cc(-c2ccc(NC(=O)N3CCc4cc(Br)c(N5CCN(C)CC5)cc43)cc2)cc(C)n1`, the results for the growth inhibition in test [1] and in test [4] were 4% and 92% (active), respectively. Besides, the inhibition in test [2] was 29%; in test [3] it was -2%. For the same compound, the result in test [5], in test [6], in test [7] and in test [8] was inactive.

`Cc1ccc2c(c1)NC[C@@]21CCN(C[C@@H](O)C2CCN(c3ccnc(Cl)c3)CC2)C[C@@H]1C`: the results for the growth inhibition in test [1] and in test [4] were 69% (active) and 87% (active), respectively. The inhibition in test [2] is 46%; in test [3], -5%. In addition, the result in test [5], in test [6], in test [7] and in test [8] was inactive.

Turning to `COc1ccc(CCNCCCCNCCc2ccc(OC)c3ccccc23)c2ccccc12`, the growth inhibition in test [1] was 33%; in test [4], 100% (active). Moreover, the inhibition in test [2] is 100% (active); in test [3] it was -1%. The result in test [5], in test [6], in test [7] and in test [8] was inactive.

Regarding `COc1ccc(N2C(N)=NC(N)=NC2(C)C)cc1OC`, the results for the growth inhibition in test [1] and in test [4] were -4% and 95% (active), respectively. Also, the inhibition was 13% in test [2] and -2% in test [3]. Besides, the outcome in test [5], in test [6], in test [7] and in test [8] was inactive.

As for `Cc1cc(Cl)c(S(=O)(=O)N(C)c2ccccc2)cc1OCC(=O)NC1CCCCC1`, the growth inhibition was 94% (active) in test [1] and 99% (active) in test [4]. Moreover, the inhibition in test [2] was 3%; in test [3] it was -3%. The result in test [5], in test [6], in test [7] and in test [8] was inactive.

`Cc1cc(CN2CC[C@H](NC(=O)c3ccc(Cl)c(Cl)c3)C2)ccc1OCCN1CCCC1`: the growth inhibition was 92% (active) in test [1] and 101% (active) in test [4]. Also, the values for the inhibition in test [2] and in test [3] were 56% (active) and 0%, respectively. For the same compound, the result in test [5], in test [6], in test [7] and in test [8] was inactive.

As to `COc1ccc2nccc([C@@H](O)CN3CCC(NC(=O)c4cc5c(F)cc(F)cc5[nH]4)CC3)c2n1`, the growth inhibition in test [1] was 74% (active); in test [4] it was 101% (active). Also, the inhibition in test [2] is 32%; in test [3], -3%. Moreover, the result in test [5], in test [6], in test [7] and in test [8] was inactive.

Consider `CCN(CC)CCOc1ccc(N(Cc2ccc(C(C)(C)C)cc2)C(=O)c2ccc(Cc3ccccc3)cc2)cc1OC`, for which the growth inhibition in test [1] is 73% (active); in test [4], 99% (active). The inhibition in test [2] was 5%; in test [3], 0%. In addition, the result in test [5], in test [6], in test [7] and in test [8] was inactive.

With `O=C(Nc1ccc(C(F)(F)F)cc1)NC1CCN(c2ccnc3cc(Cl)ccc23)C1` (centres undefined), the results for the growth inhibition in test [1] and in test [4] were 99% (active) and 102% (active), respectively. Also, the inhibition in test [2] was 20%; in test [3], -2%. Further, the result in test [5], in test [6], in test [7] and in test [8] was inactive.

Take `O=C(NC1CCN(c2ccnc3ccccc23)C1)c1cccc(C(F)(F)F)c1` (centres undefined): the values for the growth inhibition in test [1] and in test [4] were 86% (active) and 94% (active), respectively. The inhibition in test [2] is 28%; in test [3], 6%. Further, the result in test [5], in test [6], in test [7] and in test [8] was inactive.

`OC(CN(Cc1ccccc1)Cc1ccccc1)Cn1c2ccc(Cl)cc2c2cc(Cl)ccc21` (centres undefined): the results for the growth inhibition in test [1] and in test [4] were 95% (active) and 89% (active), respectively. For the same compound, the inhibition in test [2] was 5%; in test [3], 6%. Also, the result in test [5], in test [6], in test [7] and in test [8] was inactive.

Consider `CN(C)CC1CCCN1Cc1ccccc1-c1cnn(C)c(=O)c1Oc1cccc(C#N)c1` (centres undefined), for which the growth inhibition in test [1] was 15%; in test [4], 92% (active). Also, the inhibition in test [2] was 26%; in test [3], 4%. Further, the result in test [5], in test [6], in test [7] and in test [8] was inactive.

Turning to `COc1ccc(CCN2CCC(NCc3cccc(N(C)C)c3)CC2)cc1`, the growth inhibition was 7% in test [1] and 98% (active) in test [4]. The inhibition in test [2] is 18%; in test [3] it was 2%. For the same compound, the result in test [5], in test [6], in test [7] and in test [8] was inactive.

Take `Cc1cccc(C(=O)NC(NC(=S)Nc2ccc([N+](=O)[O-])cc2)C(Cl)(Cl)Cl)c1` (centres undefined): the values for the growth inhibition in test [1] and in test [4] were 66% (active) and 96% (active), respectively. For the same compound, the inhibition in test [2] is 14%; in test [3] it was -2%. Moreover, the outcome in test [5], in test [6], in test [7] and in test [8] was inactive.

Regarding `CC(Cl)=CCc1c(C)[nH]c2c(ccc3ccccc32)c1=O`, the growth inhibition in test [1] and in test [4] was 96% (active) each time. In addition, the inhibition in test [2] is 24%; in test [3], 8%. Moreover, the outcome in test [5], in test [6], in test [7] and in test [8] was inactive.

Turning to `CC1CCc2c(C(=O)N3CCc4ccccc4C3)csc2C1` (centres undefined), the results for the growth inhibition in test [1] and in test [4] were 75% (active) and 99% (active), respectively. Moreover, the inhibition is 9% in test [2] and -3% in test [3]. Moreover, the outcome in test [5], in test [6], in test [7] and in test [8] was inactive.
